Reference: PubChem BioAssay (NCATS)
Records with an inconclusive call do not appear. The source made the active and inactive calls. Unless noted, calls come from the whole dose curve; as a rule, active = well fitted curve in the direction sought with a large enough effect; inconclusive = small, poorly fitted or top-dose-only effect, or another doubt; inactive = no such curve, though single readings can be large; an effect the other way counts as inactive or inconclusive.

What was measured:
[1] = qHTS for differential inhibitors of proliferation of Plasmodium falciparum line GB4 (AID 1816); conditions: Potency: Plasmodium falciparum GB4 proliferation inhibition;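 note: parasite growth measured after 72 h incubation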; note: potency is the fitted concentration of half-maximal effect
[2] = qHTS for differential inhibitors of proliferation of Plasmodium falciparum line 3D7 (AID 1876); note: potency is the fitted concentration of half-maximal effect
[3] = qHTS for differential inhibitors of proliferation of Plasmodium falciparum line D10 (AID 1877);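 note: parasites grown with compound for 72 h before DNA staining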; note: potency is the fitted concentration of half-maximal effect
[4] = qHTS for differential inhibitors of proliferation of Plasmodium falciparum line Dd2 (AID 1882); conditions: Potency: Plasmodium falciparum Dd2 proliferation inhibition; note: nearly all actives have a fitted effect of over 65% in size; note: potency is the fitted concentration of half-maximal effect
Procedure, shortened: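 RBC culture, 0.3% parasitemia / 2.5% Hct final; cpd added by pin tool in DMSO; 72 h, 37 C, 5% CO2; lysis buffer + SYBR Green I, o/n RT dark; FI 485/535; norm. to artemisinin 0.29 uM and DMSO.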

[5] = qHTS for differential inhibitors of proliferation of Plasmodium falciparum line HB3 (AID 1886); conditions: Potency: Plasmodium falciparum HB3 proliferation inhibition;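 note: parasites grown with compound for 72 h before SYBR Green readout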; note: potency is the fitted concentration of half-maximal effect
[6] = qHTS Assay for Modulators of Human Peripheral Myelin Protein 22 (PMP22) Expression/Activity (AID 1967; active = well fitted curve in the direction sought with a large enough effect in the signal ratio; the % refers to the signal ratio)
Procedure, shortened: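 MSC80 mouse Schwann cells stably carrying Pmp22 promoter–green click beetle luciferase plus EF-alpha–red luciferase control were dosed for 24h at 37 °C. Dual-colour luminescence was filter-overlap corrected; %Activity came from green/red ratio versus untreated cells.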

[7] = target: Ferritin light chain (Equus caballus) (UniProt P02791); test: qHTS Validation Assay for Identification of Novel General Anesthetics (AID 2323); note: series mostly up to about 77 µM
Chain of Ferritin light chain (Equus caballus) (P02791 2-175 limits assumed): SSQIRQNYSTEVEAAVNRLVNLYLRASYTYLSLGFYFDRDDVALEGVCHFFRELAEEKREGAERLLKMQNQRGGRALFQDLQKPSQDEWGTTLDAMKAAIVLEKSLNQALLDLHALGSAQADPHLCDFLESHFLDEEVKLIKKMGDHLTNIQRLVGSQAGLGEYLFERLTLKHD
Procedure, shortened: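 Competitive displacement of profluorescent 1-aminoanthracene (1-AMA, 50% saturated solution in PBS) from 10 uM horse-spleen apoferritin. Compounds incubated 10 min at room temperature; fluorescence read at 380 nm excitation/535 nm emission, normalized to free 1-AMA and complex, fitted with four-parameter Hill equation.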

[8] = target: ATP-dependent DNA helicase Q1 (Homo sapiens) (UniProt P46063); test: qHTS Validation Assay for Inhibitors of RecQ-Like Dna Helicase 1 (RECQ1) (AID 2353)
Chain of ATP-dependent DNA helicase Q1 (Homo sapiens) (P46063 whole entry, looked up): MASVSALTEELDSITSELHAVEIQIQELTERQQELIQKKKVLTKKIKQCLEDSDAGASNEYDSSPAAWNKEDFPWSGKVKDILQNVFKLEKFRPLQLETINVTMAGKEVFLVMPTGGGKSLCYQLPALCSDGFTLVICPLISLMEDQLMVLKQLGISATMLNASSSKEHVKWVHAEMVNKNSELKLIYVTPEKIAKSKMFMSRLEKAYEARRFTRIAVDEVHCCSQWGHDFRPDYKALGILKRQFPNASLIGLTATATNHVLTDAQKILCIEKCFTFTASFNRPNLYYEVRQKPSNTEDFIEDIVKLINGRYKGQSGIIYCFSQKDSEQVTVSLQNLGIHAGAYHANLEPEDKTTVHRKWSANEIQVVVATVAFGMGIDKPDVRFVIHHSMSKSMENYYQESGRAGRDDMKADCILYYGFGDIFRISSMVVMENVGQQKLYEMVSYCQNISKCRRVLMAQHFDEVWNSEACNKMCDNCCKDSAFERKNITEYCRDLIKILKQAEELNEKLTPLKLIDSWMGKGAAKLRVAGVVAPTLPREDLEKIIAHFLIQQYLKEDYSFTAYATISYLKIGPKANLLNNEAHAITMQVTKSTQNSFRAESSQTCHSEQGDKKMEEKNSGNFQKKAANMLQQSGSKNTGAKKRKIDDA
Procedure, shortened: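 RECQ1T1 50 nM; forked duplex (20 bp + 30-nt ss tails) 200 nM, ATP 2 mM final; pH 8.0, 2 mM MgCl2, 2.5 ug/ml poly(dI-dC); 15 min compound preincubation; discontinuous kinetic read over 2 h at RT.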

[9] = target: RecQ-like DNA helicase BLM (Homo sapiens) (UniProt P54132); test: qHTS Validation Assay for Inhibitors of Bloom's syndrome helicase (BLM) (AID 2364)
Chain of RecQ-like DNA helicase BLM (Homo sapiens) (P54132 whole entry, looked up): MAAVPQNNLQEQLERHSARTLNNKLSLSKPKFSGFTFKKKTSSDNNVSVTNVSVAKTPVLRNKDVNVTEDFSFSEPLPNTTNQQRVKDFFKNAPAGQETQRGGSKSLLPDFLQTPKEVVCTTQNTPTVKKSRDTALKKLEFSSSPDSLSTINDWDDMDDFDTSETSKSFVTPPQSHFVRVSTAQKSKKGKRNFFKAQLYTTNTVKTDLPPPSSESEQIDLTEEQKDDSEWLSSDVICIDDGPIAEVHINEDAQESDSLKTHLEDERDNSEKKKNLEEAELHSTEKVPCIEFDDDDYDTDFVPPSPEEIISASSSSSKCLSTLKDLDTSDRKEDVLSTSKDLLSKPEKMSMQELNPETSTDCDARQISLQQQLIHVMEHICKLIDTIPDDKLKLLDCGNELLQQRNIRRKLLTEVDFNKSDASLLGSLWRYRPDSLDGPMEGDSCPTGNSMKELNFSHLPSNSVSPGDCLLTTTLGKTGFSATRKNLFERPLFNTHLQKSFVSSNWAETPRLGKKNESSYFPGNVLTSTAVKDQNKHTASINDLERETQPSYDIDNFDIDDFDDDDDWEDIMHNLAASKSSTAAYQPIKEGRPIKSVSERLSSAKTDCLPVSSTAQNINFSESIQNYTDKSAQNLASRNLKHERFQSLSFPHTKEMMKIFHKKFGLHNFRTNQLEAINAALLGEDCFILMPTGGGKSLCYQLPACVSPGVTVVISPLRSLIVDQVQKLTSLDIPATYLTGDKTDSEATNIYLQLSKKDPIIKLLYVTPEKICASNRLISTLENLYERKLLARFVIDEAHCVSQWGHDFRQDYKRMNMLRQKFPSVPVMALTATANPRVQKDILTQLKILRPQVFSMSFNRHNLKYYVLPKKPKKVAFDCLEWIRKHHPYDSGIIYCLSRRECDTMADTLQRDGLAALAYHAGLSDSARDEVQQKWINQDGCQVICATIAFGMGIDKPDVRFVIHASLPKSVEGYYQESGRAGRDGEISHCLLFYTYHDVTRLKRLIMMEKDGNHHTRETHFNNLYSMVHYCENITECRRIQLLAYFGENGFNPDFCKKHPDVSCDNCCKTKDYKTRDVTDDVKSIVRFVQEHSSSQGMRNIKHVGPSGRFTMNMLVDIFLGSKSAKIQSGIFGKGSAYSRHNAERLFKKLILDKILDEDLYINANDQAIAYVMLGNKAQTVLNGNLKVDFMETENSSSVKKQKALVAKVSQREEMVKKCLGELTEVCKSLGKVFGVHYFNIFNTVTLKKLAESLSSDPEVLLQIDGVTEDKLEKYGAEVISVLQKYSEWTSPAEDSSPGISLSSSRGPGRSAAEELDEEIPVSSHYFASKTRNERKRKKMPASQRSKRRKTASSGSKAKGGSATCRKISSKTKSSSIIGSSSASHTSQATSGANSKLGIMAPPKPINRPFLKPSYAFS
Procedure, shortened: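 50 nM BLM preincubated 15 min at room temperature with compound in pH 8.0 Tris buffer containing 2.5 ug/ml poly(dI-dC); started with 200 nM TAMRA/BHQ-2 forked duplex and 2 mM ATP (final). Unwinding read as TAMRA fluorescence increase, two reads 2 h apart.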

[10] = Cytometric Cell-Based qHTS for Inhibitors of the mTORC1 Signaling Pathway in MEF (Tsc2-/-, p53-/-) Cells (AID 2660); note: potency is the fitted concentration of half-maximal effect
Procedure, shortened: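 Immunofluorescence qHTS of rpS6 Ser235/236 phosphorylation: MEFs (Tsc2-/-, p53-/-) treated 24 h, 37 C, in DMEM + 10% FBS. Alexa-488 signal normalized to PI count, referenced to rapamycin (7.5 nM) and DMSO; PI cell number recorded for viability.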

[11] = High Content Imaging Cell-Based qHTS for Inhibitors of the mTORC1 Signaling Pathway in MEF (Tsc2-/-, p53-/-) Cells (AID 2666);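 note: percent of cells scored positive for phospho-rpS6 Ser235/236 immunostaining by imaging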
Procedure, shortened: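 MEF Tsc2-/- p53-/- (empty vector), DMEM/10% FBS; cpd 24 h 37 °C; PFA fix, Alexa-488 p-rpS6 S235/236 Ab, Hoechst; imaged; rapamycin-defined inhibition; % positive cells/well.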

[12] = High Content Imaging Cell-Based qHTS for Inhibitors of the mTORC1 Signaling Pathway in MEF Cells (AID 2667);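 note: Tsc2-/- p53-/- MEFs stably re-expressing wild-type Tsc2 exposed 24 h; series mostly up to about 38 µM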
Procedure, shortened: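 Read-out is the share of phospho-rpS6-positive cells per well, from Hoechst-normalized Alexa-488 Ser235/236 staining imaged on IN Cell. Cells: WT Tsc2-expressing Tsc2-/-, p53-/- MEFs exposed to compound for 24 hrs.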

[13] = Cytometry Cell-Based qHTS for Inhibitors of the mTORC1 Signaling Pathway in MEF cells (AID 2668);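 note: Tsc2-/- p53-/- mouse embryonic fibroblasts stably re-expressing wild-type Tsc2; percent cells positive for phospho-rpS6 Ser235/236 relative to propidium iodide stain; series mostly up to about 38 µM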
Procedure, shortened: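 WT MEFs (Tsc2-/-, p53-/- stably re-expressing WT Tsc2) in DMEM + 10% FBS received compounds 24 hrs after plating, for 24 hrs at 37 degree Celsius. Fixed cells stained with Alexa-488 anti-phospho-rpS6 Ser235/236 and propidium iodide; laser-scanning cytometry read-out.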

[14] = Validation screen for inhibitors of Lassa infection (AID 463096; calls by dose curve; note: potency is the fitted concentration of half-maximal effect)
[15] = Validation screen for small molecules that induce DNA re-replication in MCF 10A normal breast cells (AID 463097); note: nearly all actives have a fitted effect of over 60% in size
Procedure, shortened: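 Readout: Hoechst nuclear fluorescence intensity, 405 ex / 500-530 em, by scanning plate imager; re-replication scored as increase in nuclei with elevated DNA content. Cells exposed to compound 48 hr, 37 C, 5% CO2 beforehand.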

[16] = target: Ubiquitin carboxyl-terminal hydrolase 2 (Homo sapiens) (UniProt O75604); test: qHTS Validation Assay for Inhibitors of Ubiquitin-specific Protease USP2a Using CHOP2 as the Reporter (AID 463106)
Chain of Ubiquitin carboxyl-terminal hydrolase 2 (Homo sapiens) (O75604 whole entry, looked up): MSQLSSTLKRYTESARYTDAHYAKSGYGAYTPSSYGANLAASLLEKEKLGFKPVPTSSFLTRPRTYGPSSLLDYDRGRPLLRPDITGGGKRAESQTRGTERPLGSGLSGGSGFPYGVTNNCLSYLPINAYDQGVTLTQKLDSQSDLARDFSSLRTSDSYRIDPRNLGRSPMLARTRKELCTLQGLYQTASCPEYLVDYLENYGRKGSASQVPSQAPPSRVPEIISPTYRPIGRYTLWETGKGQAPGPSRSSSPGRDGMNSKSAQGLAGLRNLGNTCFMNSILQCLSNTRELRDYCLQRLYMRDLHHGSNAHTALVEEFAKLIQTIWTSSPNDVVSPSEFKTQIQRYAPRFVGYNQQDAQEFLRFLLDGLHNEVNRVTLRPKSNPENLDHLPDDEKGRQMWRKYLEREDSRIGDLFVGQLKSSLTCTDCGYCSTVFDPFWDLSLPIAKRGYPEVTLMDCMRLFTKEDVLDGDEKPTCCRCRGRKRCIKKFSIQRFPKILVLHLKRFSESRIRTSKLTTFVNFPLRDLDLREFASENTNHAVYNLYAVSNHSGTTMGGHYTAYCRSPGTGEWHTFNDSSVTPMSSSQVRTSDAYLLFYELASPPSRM
Procedure, shortened: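 Fluorescence read-out at Ex 485nm/Em 531nm after 60min RT, following addition of 25nM Ub-CHOP2 plus 25nM reporter substrate to USP2 core (10nM) pretreated 30min with compound. Data normalized to NEM full inhibition; concentration-response curves fitted.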

[17] = qHTS Assay for Identification of Small Molecule Inducers of Hypoxia Response (AID 2120; active = well fitted curve in the direction sought with a large enough effect in the signal ratio, with a control signal flat, not every such curve was filed as active; the % refers to the signal ratio)
Procedure, shortened: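 HRE-bla ME-180, 2500 cells/well, 0.5% dialyzed FBS medium; cpd titration, 17 h 37 degrees C; CCF4 2.5 h RT; Ex 405, Em 460/530 ratio -> %Activity, AC50.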

[18] = qHTS for differential inhibitors of proliferation of Plasmodium falciparum line 7G8 (AID 1815);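 note: parasite growth measured after three days of incubation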; note: potency is the fitted concentration of half-maximal effect
[19] = qHTS for differential inhibitors of proliferation of Plasmodium falciparum line W2 (AID 1883); conditions: Potency: Plasmodium falciparum W2 proliferation inhibition;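 note: potency is the fitted concentration of half-maximal effect; parasites grown with compound for 72 h before lysis and staining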

Measured: Potency

Clc1cnc(Oc2ccc(Oc3ncc(Cl)cc3Cl)cc2)c(Cl)c1
not listed: [17] | [18] | [19]
inactive: all other assays above

CCOCCOC(C)=O
inactive: [17]

S=C(NC1CCCCC1)N1CCC(c2cnc[nH]2)CC1
active: [2] 11.2 µM | [19] 11.2 µM
not listed: [1] | [5] | [9] | [17]
inactive: all other assays above

CNCCc1ccc(O)c(O)c1
inactive: [7] | [8] | [10] | [11] | [12] | [13] | [14] | [16]
active: [1] 8.91 µM | [2] 12.6 µM | [19] 10 µM

CN[C@@H](C)[C@H](O)c1ccccc1
active: [18] 12.6 µM | [1] 10 µM | [14] 10 µM
inactive: [7] | [8]

CN[C@@H]1C[C@@H](c2ccc(Cl)c(Cl)c2)c2ccccc21
active: [2] 12.6 µM | [4] 12.6 µM | [10] 18.5 µM
inactive: [8] | [9] | [16]

Cc1nccc2c1[nH]c1ccccc12
active: [18] 14.1 µM | [1] 12.6 µM | [19] 10 µM | [5] 11.2 µM
not listed: [2] | [3] | [6] | [7] | [17]
inactive: all other assays above

O=S(=O)(c1ccc(Cl)cc1)c1ccc(Cl)cc1
inactive: [17]

O=C(O)C(Cl)Cl
inactive: [17]

NCCc1c[nH]c2ccccc12
not listed: [1] | [2] | [5] | [6] | [17] | [18] | [19]
inactive: all other assays above

CC1=NN=C(c2ccc(N)cc2)c2cc3c(cc2C1)OCO3
active: [18] 10 µM | [19] 8.91 µM
not listed: [1] | [2] | [3] | [5] | [6] | [17]
inactive: all other assays above

Cc1cc(O)ccc1Cl
inactive: [17]

C#CCOC(=O)C1=CCCN(C)C1
active: [2] 12.6 µM | [19] 15.8 µM
not listed: [1] | [3] | [5] | [6] | [17] | [18]
inactive: all other assays above

C[C@@H](N)Cc1cnc[nH]1
not listed: [9] | [17] | [18] | [19]
inactive: all other assays above

O=[N+]([O-])c1c(Cl)c(Cl)cc(Cl)c1Cl
inactive: [17]

Nc1ccc(Sc2ccc(N)cc2)cc1
inactive: [17]

NC1CC1c1ccccc1 (stereo not given)
active: [18] 10 µM | [1] 10 µM | [19] 10 µM | [5] 10 µM
not listed: [2] | [3] | [6] | [7] | [9] | [17]
inactive: all other assays above

CN(C)NC(=O)CCC(=O)O
inactive: [17]

CC(C)NC(C)Cc1ccc(I)cc1 (stereo not given)
active: [18] 10 µM | [1] 11.2 µM | [19] 7.08 µM
not listed: [2] | [3] | [4] | [5] | [6] | [17]
inactive: all other assays above

Nc1ccc(Cl)cc1N
inactive: [17]

O=C(Cc1ccc(Cl)c(Cl)c1)N1CCCCC1CN1CCCC1 (stereo not given)
active: [18] 5.01 µM | [2] 12.6 µM | [4] 7.94 µM | [19] 2 µM
not listed: [1] | [3] | [5] | [6] | [9] | [17]
inactive: all other assays above

NC1CCc2cc(O)c(O)cc2C1 (stereo not given)
active: [19] 14.1 µM
not listed: [1] | [3] | [5] | [9] | [16] | [17]
inactive: all other assays above

CC(Cc1ccc(O)cc1)NCC(O)c1cc(O)cc(O)c1 (stereo not given)
inactive: [4] | [7] | [10] | [11] | [12] | [13] | [14] | [15]

Oc1ccc2c3c1O[C@H]1c4[nH]c5c(c4C[C@@]4(O)[C@@H](C2)N(CC2CC2)CC[C@]314)C[C@@]1(O)[C@H]2Cc3ccc(O)c4c3[C@@]1(CCN2CC1CC1)[C@H]5O4
active: [1] 15.8 µM | [2] 11.2 µM | [3] 10 µM | [19] 12.6 µM | [5] 12.6 µM
not listed: [4] | [17] | [18]
inactive: all other assays above

CCn1cc(C(=O)O)c(=O)c2cc3c(cc21)OCO3
inactive: [7]
